Measurements from PubChem BioAssay AID1565 (Sanford-Burnham Center for Chemical Genomics, 2009).
The campaign covered roughly 290,000 compounds. About 3,200 (1.1%) were called active. The list comes from a sample in which actives are over-represented; it also holds similar structures and randomly drawn compounds. Unmarked numbers belong to inactive results. Rule as the data show it: active = inhibition above about 60%; inactive = the rest.

Target: Phosphoethanolamine/phosphocholine phosphatase (Homo sapiens) (UniProt Q8TCT1)
Sequence (Q8TCT1 whole entry, looked up): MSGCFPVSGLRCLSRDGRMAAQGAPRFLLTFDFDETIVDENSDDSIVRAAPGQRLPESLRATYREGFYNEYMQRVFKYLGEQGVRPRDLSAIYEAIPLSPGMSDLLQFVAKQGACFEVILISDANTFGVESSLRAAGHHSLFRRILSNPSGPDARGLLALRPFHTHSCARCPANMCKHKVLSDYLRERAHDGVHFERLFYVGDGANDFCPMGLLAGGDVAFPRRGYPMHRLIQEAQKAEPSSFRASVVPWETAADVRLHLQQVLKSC
Assay: PubChem AID 1565
Settings: recombinant PHOSPHO1, absorbance phosphatase assay; at 13.3 µM; hits give high values

With `O=[N+]([O-])c1ccc(C2C3C(c4ccccc4)=NC4(CCCCC4)N32)cc1` (stereo not given) as the molecule, how does the inhibition read?
The inhibition was 64.6% (active).

For `COc1cccc(N2C(=O)NC(=O)/C(=C\c3ccc([N+](=O)[O-])s3)C2=O)c1`, which inhibition is on record?
The inhibition was -60.1%.

How did the inhibition turn out when `O=c1[nH]c(CN2CC=C(c3ccccc3)CC2)nc2scc(-c3cccs3)c12` was run?
Its inhibition is 50.8%.

`O=c1c2ccccc2nc(/C=C/c2ccc(F)cc2)n1-c1ccccc1O` was tested. Which inhibition did it give?
The inhibition was 38.1%.

`Cc1nc2ccccn2c1P(=S)(N1CCCCC1)N1CCCCC1` was tested. Which inhibition did it give?
The inhibition was 15.2%.

Which inhibition does the source give for `CCOC(=O)c1c(-c2ccccc2)oc2ccc(OC(=O)N(C)C)cc12` here?
The inhibition was -3.7%.

How did the inhibition turn out when `CC(C)(C)c1ccc(OC(=O)N2CCCCC2)cc1` was run?
The inhibition was 27.4%.

With `CCN(CC)CCOC(=O)c1cc2cc(COC)ccc2o1` as the molecule, how does the inhibition read?
The inhibition was 94.9% (active).

Which inhibition does the source give for `COc1ccccc1N=C1SCCCN1C` here?
Its inhibition is 85.5% (active).

For `O=c1c2ccccc2nc(-c2ccco2)n1-c1ccc(Br)cn1`, which inhibition is on record?
The inhibition was -3.3%.

Which inhibition does the source give for `COc1ccc(N2C(=O)/C(=C/c3ccco3)C(=O)NC2=S)cc1` here?
The inhibition was -112%.

For `C[N+]12CN3CN(CN(C3)C1)C2`, which inhibition is on record?
The inhibition was -34.4%.

Which inhibition does the source give for `Cc1cccc(NC(=O)N2CC3CC(C2)c2cccc(=O)n2C3)c1` (stereo not given) here?
The inhibition was 41.8%.

`Cc1cc(=O)oc2c(C)c(OCC(=O)N3CCN(Cc4ccc5c(c4)OCO5)CC3)ccc12` was tested. Which inhibition did it give?
The inhibition was 27.9%.

For `Cc1ccc(-c2nc3ccccc3c(=O)n2-c2ccc(Br)cn2)cc1`, which inhibition is on record?
The inhibition was 68.6% (active).

`COc1cccc(CN2CCCC(C(=O)c3ccccc3SC)C2)c1O` (stereo not given) was tested. Which inhibition did it give?
The inhibition was 12.9%.

`CC1=CC(=Cc2sc3ccccc3[n+]2C)C=C(C)O1` was tested. Which inhibition did it give?
Its inhibition is 5.9%.

`O=C(O)c1ccccc1NC(=O)C1C2CCC(O2)C1C(=O)O` (stereo not given) was tested. Which inhibition did it give?
Its inhibition is 28.7%.

`COCc1cc(OC(=O)N(C)C)nc(-c2ccc(C)c(Cl)c2)n1` was tested. Which inhibition did it give?
The inhibition was 20.3%.

How did the inhibition turn out when `COC(=O)N(c1ccc(OC)cc1)P1(=S)OCCC(C)O1` (stereo not given) was run?
Its inhibition is 65.4% (active).

With `O=c1c2ccccc2nc(-c2ccccc2)n1-c1ccccn1` as the molecule, how does the inhibition read?
Its inhibition is 32.4%.

With `COc1ccccc1N=Nc1c(O)[nH]c(=S)[nH]c1=O` as the molecule, how does the inhibition read?
The inhibition was 11.7%.

`Cc1ccc(-n2c(-c3ccc([N+](=O)[O-])cc3)nc3ccccc3c2=O)cc1` was tested. Which inhibition did it give?
The inhibition was -3.5%.

How did the inhibition turn out when `c1ccc(CCNC2CCCCCC2)cc1` was run?
Its inhibition is 31.6%.

How did the inhibition turn out when `COc1ccc(Br)cc1CNCCc1cccc(Cl)c1` was run?
Its inhibition is 13.9%.
